# LRH-1 inv ag – suppresses constitutive activity of human LRH-1; actives 0.13% (n = 360,000); HEK293T StAR-luciferase reporter, LRH-1 transfected, 24 h; O00482; inhibition, % at 3.6 µM;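 active means inhibition above the mean inhibition of all tested compounds plus 3 SD, cut at about 73% in these data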;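 further: 0% = DMSO wells and 100% = reporter-only cells lacking LRH-1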
# Target sequence (O00482 whole entry, looked up): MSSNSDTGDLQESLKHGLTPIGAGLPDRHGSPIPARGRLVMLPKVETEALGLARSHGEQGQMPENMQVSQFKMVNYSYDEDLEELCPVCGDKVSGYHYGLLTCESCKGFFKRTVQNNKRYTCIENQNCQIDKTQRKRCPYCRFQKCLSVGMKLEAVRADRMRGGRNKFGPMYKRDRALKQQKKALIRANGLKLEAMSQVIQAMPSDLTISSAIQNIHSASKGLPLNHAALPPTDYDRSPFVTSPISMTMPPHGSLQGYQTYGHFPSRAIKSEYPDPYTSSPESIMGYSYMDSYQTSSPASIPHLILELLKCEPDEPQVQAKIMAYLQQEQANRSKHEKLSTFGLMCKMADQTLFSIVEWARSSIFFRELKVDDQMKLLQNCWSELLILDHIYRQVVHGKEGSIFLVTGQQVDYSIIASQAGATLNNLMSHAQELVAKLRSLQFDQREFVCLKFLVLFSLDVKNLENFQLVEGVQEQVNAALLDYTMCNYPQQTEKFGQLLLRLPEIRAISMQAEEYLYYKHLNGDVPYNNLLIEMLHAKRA
# SRC3 inh – inhibits human SRC3 coactivator. HEK293 GAL4-SRC3 luciferase reporter, luminescence. inhibition, % at 3.6 µM. actives 0.17% (n = 360,000);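 active means inhibition above a per-campaign cutoff, the mean of all compounds plus 3 SD, cut at about 60% in these data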;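 further: 0% = DMSO-treated cells and 100% = gossypol-treated cells at 36 µM; higher means less SRC3-driven luciferase light from the GAL4 reporter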
# SRC1 inh – human NCOA1 inhibition; Q15788; inhibition, % at 3.6 µM; actives 0.12% (n = 360,000); HEK293 GAL4-SRC1 luciferase reporter, luminescence;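 active means inhibition above the campaign mean plus 3 SD, with each screening campaign given its own cutoff, cut at about 60% in these data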;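 further: 0% = DMSO treated cells and 100% = gossypol at 36 µM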
# NCOA2 inhibitor – human SRC2 (NCOA2) inhibition; Q15596; HEK293 GAL4-SRC2 luciferase reporter, luminescence; inhibition, % at 9 µM; actives 0.17% (n = 370,000); AID 651957;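 active means inhibition above the mean inhibition of all tested compounds plus 3 SD, set per campaign, cut at about 52% in these data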;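 further: 0% = DMSO treated cells and 100% = cells given Gossypol at 36 µM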
# COUP-TFII inh – NR2F2 (human) inhibition, primary screen | P24468 | HEK293T NGFI-A luciferase reporter, luminescence | inhibition, % at 8.6 µM | actives 0.7% (n = 370,000);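 active means inhibition above a per-plate cutoff, mean inhibition of test wells between control levels plus 3 SD, cut at about 38% in these data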;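 further: cells cotransfected with COUP-TFII expression vector driving the NGFI-A reporter; 0% = median of COUP-TF2 test wells and 100% = reporter-only cells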
# Starred values were filed as active, the others as inactive; · = no result given. Sampled rows, rich in hits. Any-hit rate of the full collection: about 0.84%.
SMILES,LRH-1 inv ag,SRC3 inh,SRC1 inh,NCOA2 inhibitor,COUP-TFII inh
Cc1cc(NC2CCCC2)n2nc(C)c(-c3ccccc3)c2n1,16.9,-14.6,-43.0,-19.5,14.7
CC(C)CN1C(=O)C[C@]2(C(=O)N(C)c3ccc(NC(=O)C(F)(F)F)cc32)C1c1ccccc1 (some centres undefined),·,·,·,-8.9,1.3
Cc1oc(-c2ccc(Cl)cc2)nc1CN1CCC(C(=O)N2CCN(Cc3ccccc3)CC2)CC1,-5.2,2.1,2.9,-11.8,39.0*
O=C(/C=C/c1ccc(-c2ccccc2)cc1)NC1=NCCS1,·,·,·,·,-29.3
CCN(CC)C(=O)CC[C@@H]1CC[C@]2(CCCN(C(=O)c3ccccc3)C2)O1,·,·,·,-13.6,3.6
O=C(Nc1cccc([N+](=O)[O-])c1)NC1CCCCN(Cc2ccc(Cl)cc2)C1=O (centres undefined),·,·,·,8.3,12.2
O=C(Nc1ccc(F)cc1)OCCN1C(=O)CCC12CCC(c1ccccc1)CC2 (centres undefined),·,·,·,1.5,-7.1
Cc1nc2cc(-c3ccc(Cl)cc3)nn2c(C)c1CCC(=O)NC(C)c1ccc2c(c1)OCCO2 (centres undefined),2.2,12.9,16.5,73.0*,26.4
CC(C)(C)OC(=O)NCc1ccc(CNC(=O)c2nc[nH]c2C(=O)NCc2ccc(CNC(=O)OC(C)(C)C)cc2)cc1,26.6,18.1,12.0,-3.6,46.5*
COC(=O)[C@]12C[C@H](CC(=O)NCc3ccc(OC)c(OC)c3)C(=O)N(CCc3ccc(OC)c(OC)c3)C1=C[C@H](COCc1ccccc1)O[C@@H]2C,·,·,·,-0.3,6.4
O=C(CCN1C(=O)C2C3C=CC(C3)C2C1=O)N1CCN(c2ccccn2)CC1 (centres undefined),-1.0,13.7,8.2,-13.0,-3.0
CC(C)n1nnnc1C1(C)CN(S(C)(=O)=O)CC(=O)N1Cc1cccc(C(F)(F)F)c1 (centres undefined),·,·,·,-14.0,15.3
Nn1c(SCC(=O)Nc2ccc(C(=O)O)cc2)nnc1-c1ccco1,·,·,·,-9.5,5.1
CCCCOCCCNC(=O)C[C@@H]1C(=O)N2CCCC3=C2[C@@]1(C(=O)OCC)CCC3,·,·,·,9.4,-2.0
C=CCNC(=S)N(C)[C@H]1C[C@H]2c3[nH]c4cccc(-c5cccc(F)c5)c4c3CCN2C(=O)[C@H]1[C@H](C)O,·,·,·,-4.3,4.5
COc1ccc(S[C@]2(C(=O)N3CCN(C(C)=O)CC3)CC(=O)N[C@@H]2c2ccc(OC)cc2)cc1,·,·,·,-7.3,3.6
Cn1c(/C=C/c2ccc(Cl)cc2Cl)c([N+](=O)[O-])c(=O)n(C)c1=O,5.8,75.5*,45.9,-19.4,-18.5
CC(C)C(=O)NC(c1ccc(Cl)cc1Cl)c1ccc2cccnc2c1O (centres undefined),83.5*,23.5,32.6,10.0,-32.6
COC(=O)C[C@@H]1CC[C@H]2[C@@H](COc3ccc(NC(=O)Nc4ccccc4)cc3C(=O)N2C)O1,·,·,·,2.1,-6.5
Cc1ccc2c(c1)N(CCCC(=O)N(C)Cc1ccccc1Cl)C(=O)CO2,·,·,·,-24.9,0.1
Nc1ccn([C@@H]2O[C@H](C(=O)N[C@H](Cc3ccccc3)C(=O)N[C@H]3CCCCNC3=O)[C@@H](O)[C@H]2O)c(=O)n1,·,·,·,5.1,6.8
O=C(Cc1ccc(Cl)cc1)c1c[nH]c(C(=O)NCc2cccnc2)c1,37.6,48.9,-10.8,88.0*,23.1
COC(=O)c1cc2c(n1S(=O)(=O)c1ccc(C)cc1)C(=O)C(=O)c1[nH]cc(C(=O)OCc3ccccc3)c1-2,-1.6,87.6*,87.2*,·,·
O=C(OCc1ccccc1)[C@H](Cc1ccccc1)NC(=O)[C@@H]1CC=C[C@@H]2CCN(CCc3ccccc3)C(=O)[C@@H]21,·,·,·,·,-18.1
COc1ccc(-n2c(C(C)n3nc(C)c([N+](=O)[O-])c3C)n[nH]c2=S)cc1 (centres undefined),-4.3,12.4,13.3,-1.8,-2.4
SMILES,LRH-1 inv ag,SRC3 inh,SRC1 inh,NCOA2 inhibitor,COUP-TFII inh
COc1ccc(Cn2c(O)c(C=Nc3ccccc3C(=O)O)c3ccccc3c2=O)cc1,-8.7,18.5,-4.5,-3.5,-3.6
Cc1cc(NC(=O)Nc2cccc(F)c2)n(-c2ccccc2)n1,·,·,·,23.9,14.8
CN(C)c1ccc(C(=O)OCc2ccccc2)cc1,-37.6,-23.0,-33.2,-59.1,-27.8
CC(=O)NC(c1ccc2ccccc2c1)c1ccc2cccnc2c1O (centres undefined),89.9*,42.2,48.1,27.1,-18.7
CCn1c(COc2ccc(C)cc2)nnc1SCC(=O)Nc1ccccc1-c1ccccc1,·,·,·,6.3,10.5
O=C(CN1C(=O)c2ccccc2S1(=O)=O)c1ccccc1,-28.1,11.8,-23.5,9.2,20.9
O=C(CCl)NC(Cc1ccccc1)c1ccccc1 (centres undefined),37.4,54.8,41.4,56.6*,15.9
CN(C)CCNC(=O)c1cccc2nc3c(ccc4ccccc43)nc12,33.3,32.2,65.9*,-79.8,-40.4
C#CCN(C[C@@H]1[C@@H](OC(=O)NCCCCCC)[C@@H](OC(=O)NCCCCCC)Cn2c(=O)ccc(=O)n21)S(=O)(=O)c1ccc(C)cc1,34.0,53.9,27.5,25.6,29.1
O=C(O)C1CC=CCC1C(=O)Nc1ccc2c(c1)OCCO2 (centres undefined),55.3,55.0,39.7,56.0*,25.4
Cc1ccc(-c2csc(=Nc3cccnc3)n2CCCN2CCCC2=O)cc1C,1.4,14.3,7.2,-10.5,-8.9
Cc1oc(C(C)(C)C)cc1C(=O)Nc1ccc(C(=O)O)cc1,-180.6,-52.8,-50.7,-31.2,-17.0
CCCS(=O)(=O)Nc1ccc(Nc2c3ccccc3nc3ccccc23)c(OC)c1,33.4,69.9*,66.1*,-24.8,-68.4
CCC(C)N(CC(=O)Nc1cccc(C)c1C)C(=O)CCl (centres undefined),42.4,61.9*,61.6*,·,·
CC1CCC(C(C)C)C(OC(=O)Cn2c(-c3ccc(F)cc3)[n+](C)c3ccccc32)C1 (centres undefined),67.4,67.0*,39.8,35.7,25.3
COC1=C(C)C(=O)C2=C(C1=O)C1C3CC4=C(C(=O)C(OC)=C(C)C4=O)C(CNC(=O)C(C)=O)N3C(C#N)C(C2)N1C (centres undefined),96.0*,84.9*,83.9*,62.7*,51.6*
CC1=C(C(=O)OCc2ccc3c(c2)OCO3)C(c2ccccc2)NC(=O)N1 (centres undefined),47.4,70.5*,70.8*,53.7*,29.9
O=C(Nc1ccc([N+](=O)[O-])cc1)Nc1ccc(OC(F)F)c(Cl)c1,10.4,75.1*,31.7,0.5,18.9
CCC(=O)Nc1cccc(C(=O)/C=C/c2cc(Br)ccc2OC)c1,72.9*,79.3*,49.4,64.0*,9.6
CCCN(CC(=O)Nc1ccccc1C)C(=O)CCl,38.8,56.1,49.3,55.8*,4.6
Cc1ccc(NC(=O)CCN2CCCCC2)cc1,8.7,7.8,20.5,59.3*,-17.0
CCOC(=O)C(C(C)=O)c1c(Br)c(O)c(O)c2c(C(=O)c3ccc(C)cc3)coc12 (centres undefined),67.1,80.0*,58.7,-1.1,31.1
